Compound activity from PubChem BioAssay.
Only some compounds are listed: those with a hit (about 7.4% of all), similar ones and a draw of the others.
Rab9 prom act: qHTS Assay for Rab9 Promoter Activators. Huh7 Rab9 promoter-luciferase reporter, luminescence, 24 h. Potency, µM (top dose mostly 9.22 µM), for inactives: at the highest dose activation, negative = inhibition, most hits filed as activators. AID 485297, 2010. hit rate 2.8% among 320,000; further: % of control where 0% means no effect; nearly all actives have a fitted effect of over 60% in size
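Using Huh7 cells stably transfected with Rab9 promoter–luciferase, compounds were incubated 24 h at 37 °C, 5% CO2; luciferase luminescence was read 10 min after reagent addition.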
FLuc counter: qHTS profiling assay for firefly luciferase inhibitor/activator using purifed enzyme and Km concentrations of substrates (counterscreen for miR-21 project); Luciferin 4-monooxygenase (Photinus pyralis), P08659; purified FLuc, Km substrates, luminescence inhibition; Potency, µM (top dose mostly 57.5 µM), for the others: top-dose activity change, negative = inhibition, hits mostly inhibitors; hit rate 6.9% among 360,000;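 further: plate controls were vehicle for no effect and reference inhibitor for full effect; nearly all actives have a fitted effect of over 55% in size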
Target sequence (P08659 whole entry, looked up): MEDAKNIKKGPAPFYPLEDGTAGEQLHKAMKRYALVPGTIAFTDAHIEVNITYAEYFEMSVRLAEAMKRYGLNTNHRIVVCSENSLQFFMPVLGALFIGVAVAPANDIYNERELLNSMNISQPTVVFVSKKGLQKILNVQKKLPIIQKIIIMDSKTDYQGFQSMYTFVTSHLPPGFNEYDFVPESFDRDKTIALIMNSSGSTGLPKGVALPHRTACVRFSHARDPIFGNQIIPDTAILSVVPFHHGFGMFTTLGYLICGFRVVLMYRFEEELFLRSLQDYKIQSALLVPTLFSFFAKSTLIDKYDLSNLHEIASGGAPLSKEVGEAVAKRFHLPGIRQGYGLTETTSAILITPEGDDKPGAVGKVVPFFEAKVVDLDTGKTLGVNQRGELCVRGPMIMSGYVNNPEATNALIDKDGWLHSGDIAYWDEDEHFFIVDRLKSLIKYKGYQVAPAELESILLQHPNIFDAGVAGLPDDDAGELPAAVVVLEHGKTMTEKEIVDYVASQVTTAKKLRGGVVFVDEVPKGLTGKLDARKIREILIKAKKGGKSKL
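Purified P. pyralis luciferase, 10 nM final, with Km-level 10 uM D-luciferin and 10 uM ATP in 50 mM Tris acetate pH 7.5, 10 mM Mg acetate, 0.01% Tween-20, 0.05% BSA; 6-point qHTS titration about 60 µM downward; luminescence read.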
SMN2 splice up: qHTS Assay for Enhancers of SMN2 Splice Variant Expression. HEK293 SMN2-luciferase splicing reporter, luminescence, 30-36 h. hit rate 2.8% among 210,000. AID 1458, 2008. Potency, µM (highest dose often 46.1 µM), for inactives: top-dose activity change, positive = activation, most hits filed as activators; further: % of control where 0% means no effect; nearly all actives have a fitted effect of over 55% in size
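HEK293 cells carry an SMN2 […]–luciferase reporter in which exon 7 inclusion puts luciferase in frame. Cells were plated 10-12 h before compound addition, then incubated 30-36 h at 37C. ONE-Glo luminescence was read; sodium butyrate at 4.5 mM final served as control.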
ELG1 genotoxic: qHTS screen for small molecules that induce genotoxicity in human embryonic kidney (HEK293T) cells expressing luciferase-tagged ELG1 | AID 504466, 2011 | HEK293T ELG1-luciferase reporter, luminescence, 16 h | hit rate 1.3% among 330,000 | Potency, µM (titrated, usually from 46 µM), without a hit: top-dose activity change, positive = activation, hits mostly activators; further: % of control where 0% means no effect; nearly all actives have a fitted effect of over 60% in size
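HEK293T cells expressing luciferase-tagged ELG1 were treated with compound or DMSO for 16 hr at 37°C. Luciferase activity was then read after 30 min with ONE-Glo at room temperature; rising signal flags genetic stress.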
Luc counter: Counterscreen for Luciferase (Kinase-Glo TM) Inhibition. Luciferin 4-monooxygenase (Photuris pensylvanica), Q27757. hit rate 0.28% among 200,000. Potency, µM (titrated, usually from 38.3 µM), without a hit: top-dose activity change, negative = inhibition, most hits filed as inhibitors. AID 1379, 2008. Kinase-Glo luciferase, ATP luminescence, 8 min; further: on the % scale 0 is the no-effect control and ±100 the full control effect; nearly all actives have a fitted effect of over 60% in size
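Light output from Kinase-Glo luciferase with luciferin and 10 uM ATP in 50 mM imidazole pH 7.2, KCl, MgCl2, Tween 20, BSA; compound pin-delivered, 8-min ambient incubation, then luminescence read.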
NPC1 prom act: qHTS Assay for NPC1 Promoter Activators; hit rate 2.4% among 320,000; AID 485313, 2010; Potency, µM (top dose mostly 9.22 µM), inactives show at the highest dose activation, usual class: activators; Huh7 NPC1 promoter luciferase reporter, 24 h; further: % of control where 0% means no effect; nearly all actives have a fitted effect of over 60% in size
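Huh7 reporter cells (NPC1 promoter driving luciferase) are dosed with compound for 24 h at 37 °C, 5% CO2; luciferase detection reagent is then added and luminescence measured after 10 min at ambient temperature.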
Active calls of the source: *; ? = inconclusive; . = not tested or not shown; [ ] = dose if it differs, or a comment. The call rests on the fitted dose curve; in most records, active means well fitted curve in the direction sought with a large enough effect; inconclusive means small, poorly fitted or top-dose-only effect, or another doubt; inactive means no such curve, though single readings can be large; an effect the other way counts as inactive or inconclusive. Potency means the concentration at half of the fitted maximal effect.

SMILES	Rab9 prom act	FLuc counter	SMN2 splice up	ELG1 genotoxic	Luc counter	NPC1 prom act
COc1ccc(Cc2nc3ccccc3n2CC(=O)N/N=C/c2ccccc2)cc1OC	0.2%	-1.6%	-6.2%	-3.1%	0.1%	-1.6%
O=c1sc(N2CCN(c3ccc(F)cc3)CC2)nc2ccsc12	?	8.49µM*	?	?	-0.5%	?
COc1ccc(-c2nc(-c3ccc(Br)o3)no2)cc1	0.447µM*	0.953µM*	10µM*	1.16µM*	-5.7%	0.631µM*
CC(C)c1ccc(Nc2c(-c3ccco3)nc3ccccn23)cc1	.	23.9µM*	?	.	.	.
CCOC(=O)N/N=C(\C)c1cccs1	10.4%	-14.2%	9.4%	?	-5.3%	19.5%
Cc1ccc2nc3ccc(N4CCCCCCC4)nn3c(=O)c2c1	?	5.36µM*	?	10.5%	-10.4%	?
COc1ccc(Cl)cc1NC(=O)CSc1ccc2nnc(CCNS(=O)(=O)c3ccccc3)n2n1	.	2.2%	.	.	.	.
CS(=O)(=O)N1CCC2(CCN(Cc3ccncc3)CC2)CC1	.	.	-6.2%	.	0.4%	.
CCN(CC)S(=O)(=O)c1ccc(C(=O)Nc2ccc3c(c2)OCCO3)cc1	5.2%	?	-3.5%	1.6%	-1.5%	9.3%
O=C(Oc1ccc2c(c1)OCC2=O)c1ccccc1	0.5%	26.9µM*	11.4%	1.2%	-1.9%	-0.5%
O=C(Nc1ccc2c(c1)OCCO2)c1oc2ccccc2c1NC(=O)C1CC1	17.4%	?	?	-5.8%	3.8%	1.1%
O=C(NCc1ccccn1)c1cc(-c2ccc(Br)cc2)nc2ccccc12	-5.0%	?	18.1%	-15.3%	-0.6%	-1.5%
COc1ccc(-c2nc3cnc(N(C)C)nc3n(CCc3ccccc3)c2=O)cc1	.	.	9.2%	.	-6.4%	.
Cn1c(=O)n(C)c2cc(N3CCOCC3)c(NS(=O)(=O)c3ccc(Cl)cc3)cc21	.	-8.2%	16.8%	.	.	.
CC(=O)Nc1cccc(/C(C)=N/NC(=O)c2cccs2)c1	2.3%	19µM*	?	?	1.4%	0.5%
O=S(=O)(Nc1nc2ccccc2nc1N1CCc2ccccc2C1)c1ccc(Cl)cc1	-7.3%	-14.7%	-43.8%	-12.4%	-1.5%	-0.9%
CCn1c(SCC(=O)Nc2nc(-c3ccc(C)cc3)cs2)nnc1-c1ccccc1	-24.3%	23.9µM*	-24.3%	-9.7%	-0.8%	0.2%
O=C(Nc1ccc(OCc2cc(=O)n3c4c(sc3n2)CCCC4)cc1)c1ccccc1	.	-1.1%	-2.5%	.	.	.
COc1ccc(/C=C2\Cc3ccccc3C2=O)cc1OC	-1.6%	3.38µM*	.	16.4µM*	.	12.3%
CCOc1ccccc1NC(=O)CCc1c(C)nn(-c2ccc(N3CCCCC3)nn2)c1C	21.0%	10.7µM*	.	-5.5%	.	2.9%
COc1cc(C(=O)/C=C/c2cccnc2)ccc1O	5.9%	19µM*	.	-39.5%	.	-3.7%
CCN(CC)CCCNC(=S)Nc1ccc(Br)cc1	?	10.7µM*	.	23.1µM*	-14.7%	?
O=C(CN1C(=O)c2ccccc2C1=O)[C@@H](O)CN1C(=O)c2ccccc2C1=O	.	.	6.8%[9.22 µM]	.	-4.8%[7.66 µM]	.
CC(C)N=c1scc(-c2cccs2)n1/N=C/c1ccc(O)c(O)c1O	5.1%	23.9µM*	3.4%[1.84 µM]	?	-1.5%	2.1%
CC1CCCC(=C\c2ccccc2)/C1=N/O (stereo not given)	-2.2%	-8.0%	-4.9%	3.0%	-5.9%	-0.4%
SMILES	Rab9 prom act	FLuc counter	SMN2 splice up	ELG1 genotoxic	Luc counter	NPC1 prom act
COc1ccc(OCc2cc(C(=O)NCCc3ccccc3)no2)c(Cl)c1	2.4%	?	.	-5.1%	.	-20.2%
CCOC(=O)c1ccc(NC(=O)N2CCc3ccccc32)cc1	1.78µM*	1.9µM*	15.8µM*	8.2µM*	-9.1%	1.78µM*
Cc1cc(C)cc(O)c1	.	.	6.9%	.	.	.
CN(C)/C=C/C(=O)c1cnc(-c2cccc(Cl)c2)s1	1.26µM*	12µM*	14.1µM*	?	1.8%	3.16µM*
Cc1ccc(Cn2c(C)c(CNCc3ccccc3F)c(C(=O)O)c2C)cc1	.	-1.6%	0.6%	.	.	.
O=C(O)CSc1ncnc2sc(-c3ccccc3)cc12	13.1%	13.5µM*	2.1%	-5.3%	-2.6%	7.7%
O=C(Nc1nccs1)c1ccc(-c2ccccc2[N+](=O)[O-])o1	2µM*	4.26µM*	.	?	.	2.82µM*
Cc1cccc(S(=O)Cc2ccc(C(=O)NC3CCCCCC3)o2)c1 (stereo not given)	.	-3.1%	.	.	.	.
CCCCC(=O)N(CCOC)c1nnc(-c2ccc(OC)cc2)s1	3.1%	6.6%[2.3 µM]	?	0.3%	-0.1%	1.5%
Cc1ccn2c(Nc3ccc4c(c3)OCO4)c(-c3ccc(N(C)C)cc3)nc2c1	.	?	15.8µM*	.	.	.
O=C(OCc1csc(-c2ccccc2)n1)C1=NN(c2ccccc2)C(=O)CC1	13.8%	?	.	8.7%	.	12.0%
CC(=O)c1cc2c(cc1N/C(=N/S(=O)(=O)c1ccc(F)cc1)c1ccccc1)OCO2	.	-7.5%	.	.	.	.
COc1cccc(-c2ncnn2-c2sc3c(c2C#N)CCCCC3)c1OC	.	0.953µM*	8.7%	.	.	.
COc1ccc(S(=O)(=O)Nc2ccc3oc4c(c3c2)C(=O)CC(C)(C)C4)cc1	.	2.2%	-39.8%	.	.	.
COc1ccc2c(c1)c1c(c(=O)n(-c3ccccc3C)c(=O)n1CC(=O)N1CCCC1)n2C	.	-6.2%	.	.	.	.
COc1ccc(S(=O)(=O)Nc2cc(-c3cn4ccccc4n3)ccc2C)cc1	.	?	8.3%	.	.	.
COc1ccc(-c2cc3ccc(O)c(CN4CCCCC4C)c3oc2=O)cc1OC (stereo not given)	.	-1.4%	.	.	.	.
CCc1nnc(NS(=O)(=O)c2ccc(N=Cc3c(C)[nH]n(-c4ccc(C)c(C)c4)c3=O)cc2)s1	-1.6%	15.1µM*	?	6.8%	2µM*	-1.2%
N#Cc1ccc(NC(=O)Nc2ccc(Cl)cc2)cc1	-23.8%	?	-22.6%	17.3%	6.1%	21.7%
CCc1nnc(NC(=O)Nc2ccc(OC)cc2)s1	?	16.9µM*	29.5%	?	-5.2%	?
CC(C)C(N)C(=O)O (stereo not given)	.	.	-4.8%	.	.	.
N/C(=N\OC(=O)COc1ccc(Br)cc1Cl)c1cccnc1	?	8.49µM*	17.8µM*	?	3.0%	?
O=C(Nc1nc2cc3c(cc2s1)OCCO3)c1ccc([N+](=O)[O-])o1	1µM*	1.2µM*	.	9.2µM*	.	0.891µM*
